Measured values as given in PubChem BioAssay AID1159580 (chemical genetic matrix, 2015).
Out of some 5,500 compounds screened, about 2,000 (36%) were called active. Roughly 18% stayed inconclusive and do not appear here. No stated cut-off is given here; in the data, active means normalized growth mostly below about 0.91 (no sharp cut-off); inconclusive means no clear call, values can overlap the other calls; inactive means mostly above about 0.92. The list shows a part of the results.

Assay: chemical genetic growth profiling, strain panel (AID 1159580);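 further: tested at 20 µM; growth read once vehicle control cultures reached saturation at 30 °C; 1 = growth at the plate median or of vehicle wells; lower values mean less growth of the strain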
Conditions: growth OD
[1] = S. cerevisiae deletion strains, locus YAL013W, strain DEP1, active compounds read low
[2] = S. cerevisiae deletion strains, locus YGR078C, strain PAC10, active compounds read low
[3] = S. cerevisiae deletion strains, locus YNL322C, strain KRE1, active compounds read low

Measured: normalized growth

O=C1NC(=O)C(c2ccccc2)(c2ccccc2)N1
inactive: [1] 1.01 | S. cerevisiae deletion strains, locus YAL040C, strain CLN3, active compounds read low 1.1 | S. cerevisiae deletion strains, locus YCL061C, strain MRC1 (second series), active compounds read low 1 | S. cerevisiae deletion strains, locus YDR363W, strain ESC2, active compounds read low 1.02 | S. cerevisiae deletion strains, locus YER002W, strain NOP16, active compounds read low 0.991 | [2] 1.02 | S. cerevisiae deletion strains, locus YNL128W, strain TEP1, active compounds read low 1 | S. cerevisiae deletion strains, locus YNL175C, strain NOP13, active compounds read low 0.993 | S. cerevisiae deletion strains, locus YNL197C, strain WHI3, active compounds read low 1.01 | S. cerevisiae deletion strains, locus YNL224C, strain SQS1, active compounds read low 0.975 | [3] 1.03 | S. cerevisiae deletion strains, locus YOR083W, strain WHI5 (second series), active compounds read low 1.03

O=C1c2ccccc2C(=O)C1(c1ccccc1)[N+](=O)[O-]
inactive: S. cerevisiae deletion strains, locus YEL061C, strain CIN8, active compounds read low 0.943 | S. cerevisiae deletion strains, locus YLR058C, strain SHM2 (second series), active compounds read low 1.03 | S. cerevisiae deletion strains, locus YLR085C, strain ARP6, active compounds read low 0.975 | S. cerevisiae deletion strains, locus YML094W, strain GIM5, active compounds read low 0.946 | S. cerevisiae deletion strains, locus YMR307W, strain GAS1, active compounds read low 0.919 | S. cerevisiae deletion strains, locus YNL298W, strain CLA4 (second series), active compounds read low 0.956 | [3] 1.01 | S. cerevisiae deletion strains, locus YOL006C, strain TOP1, active compounds read low 0.893 | S. cerevisiae deletion strains, locus YPR135W, strain CTF4, active compounds read low 0.798 | S. cerevisiae strains, strain wild type, active compounds read low 0.985
active: [1] 0.848 | S. cerevisiae deletion strains, locus YBR229C, strain ROT2, active compounds read low 0.78 | S. cerevisiae deletion strains, locus YCL061C, strain MRC1, active compounds read low 0.818 | S. cerevisiae deletion strains, locus YDL101C, strain DUN1, active compounds read low 0.776 | S. cerevisiae deletion strains, locus YDL134C, strain PPH21, active compounds read low 0.897 | [2] 0.664 | S. cerevisiae deletion strains, locus YHR030C, strain SLT2, active compounds read low 0.587 | S. cerevisiae deletion strains, locus YHR087W, strain rtc3, active compounds read low 0.811 | S. cerevisiae deletion strains, locus YJR043C, strain POL32, active compounds read low 0.861 | S. cerevisiae deletion strains, locus YJR075W, strain HOC1, active compounds read low 0.747 | S. cerevisiae deletion strains, locus YLR039C, strain RIC1, active compounds read low 0.734 | S. cerevisiae deletion strains, locus YLR262C, strain YPT6, active compounds read low 0.8 | S. cerevisiae deletion strains, locus YMR219W, strain ESC1, active compounds read low 0.832 | S. cerevisiae deletion strains, locus YMR263W, strain SAP30, active compounds read low 0.813 | S. cerevisiae deletion strains, locus YNL153C, strain GIM3, active compounds read low 0.803 | S. cerevisiae deletion strains, locus YNR030W, strain Alg12, active compounds read low 0.0637 | S. cerevisiae deletion strains, locus YPL055C, strain LGE1, active compounds read low 0.799 | S. cerevisiae deletion strains, locus YPL241C, strain CIN2, active compounds read low 0.0628
